# Experimental data reported in PubChem BioAssay (NCATS).
# Records with an inconclusive call do not appear. Where a call stands in place of a potency, no number is given. Active and inactive are the calls of the source. The call rests on the fitted dose curve.
# Assay: Primary qHTS for inhibitors of SARS-S pseudo-typed particle cell entry (AID 1479145); further: nearly all actives have a fitted effect of over 45% in size
# Settings: SARS-S pseudotyped particle cell entry, luciferase reporter; series mostly up to 57.1 µM
Structure (SMILES),Potency,"activity change, negative = inhibition"
CC1(C)C2CC[C@]3(C)C(C(=O)C=C4[C@@H]5C[C@@](C)(C(=O)O)CC[C@]5(C)CC[C@]43C)[C@@]2(C)CC[C@@H]1O (stereo partly specified),inactive,
Cn1cc(OCC(O)CNC(C)(C)C)c2ccccc2c1=O (stereo unspecified),inactive,
CCC(=C(CC)c1ccc(OP(=O)(O)O)cc1)c1ccc(OP(=O)(O)O)cc1,,-9.86% [at 0.573 µM] (inactive)
CC1(C)S[C@H]2[C@H](NC(=O)[C@@H](N)c3ccc(O)cc3)C(=O)N2[C@H]1C(=O)O,inactive,
CCN1CCN(C(=O)N[C@@H](C(=O)N[C@]2(OC)C(=O)N3C(C(=O)O)=C(CSc4nnnn4C)CS[C@@H]32)[C@H](C)O)C(=O)C1=O,inactive,
Cc1onc(-c2c(F)cccc2Cl)c1C(=O)N[C@@H]1C(=O)N2[C@@H]1SC(C)(C)[C@H]2C(=O)O,inactive,
OCC1OC(c2ccc(Cl)c(Cc3ccc(OC4CCOC4)cc3)c2)C(O)C(O)C1O (stereo unspecified),inactive,
CC(=O)OCC1=C(C(=O)O)N2C(=O)[C@@H](NC(=O)CC#N)[C@H]2SC1,inactive,
CC(OC(=O)OC1CCCCC1)OC(=O)C1=C(CSc2nnnn2CCN(C)C)CS[C@@H]2[C@H](NC(=O)Cc3csc(N)n3)C(=O)N12 (stereo partly specified),inactive,
[2H]N[C@@H](Cc1ccccc1)C(=O)N1CCC[C@H]1C(=O)N[C@@H](CCCNC(=N)N)C(=O)N1CCC[C@H]1C(=O)NCC(=O)NCC(=O)NCC(=O)NCC(=O)N[C@@H](CC(N)=O)C(=O)NCC(=O)N[C@@H](CC(=O)O)C(=O)N[C@@H](Cc1ccccc1)C(=O)N[C@@H](CCC(=O)O)C(=O)N[C@@H](CCC(=O)O)C(=O)N[C@H](C(=O)N1CCC[C@H]1C(=O)N[C@@H](CCC(=O)O)C(=O)N[C@@H](CCC(=O)O)C(=O)N[C@@H](Cc1ccc(O)cc1)C(=O)N[C@@H](CC(C)C)C(=O)O)[C@@H](C)CC,,-29.4% [at 11.4 µM] (inactive)
CN=C(NC)NCc1ccccc1,inactive,
Cc1cc(Nc2ncc(Cl)c(Nc3ccccc3S(=O)(=O)C(C)C)n2)c(OC(C)C)cc1C1CCNCC1,inactive,
CN(CCCCCCN(C)C(=O)Oc1ccc[n+](C)c1)C(=O)Oc1ccc[n+](C)c1,inactive,
CO[C@@H]1[C@@H](O[C@@H]2O[C@H](C)[C@@H](O[C@H]3C[C@@](C)(O)[C@H](O)[C@H](C)O3)[C@H](N(C)C)[C@H]2O)[C@@H](CC=O)C[C@@H](C)[C@@H](O[C@H]2CC[C@H](N(C)C)[C@@H](C)O2)/C=C/C=C/C[C@H](C)OC(=O)C[C@H]1O,inactive,
CO[C@H]1C[C@@H]2CC[C@@H](C)[C@@](O)(O2)C(=O)C(=O)N2CCCC[C@H]2C(=O)O[C@H]([C@H](C)C[C@@H]2CC[C@@H](OCCO)[C@H](OC)C2)CC(=O)[C@H](C)/C=C(/C)[C@@H](O)[C@@H](OC)C(=O)[C@H](C)C[C@H](C)\C=C/C=C\C=C/1C,inactive,
C#C[C@]1(O)CCC2C3CCC4=C(CCC(=O)C4)C3CC[C@@]21C (stereo partly specified),inactive,
CCCCCCCCCCCCCCCCCC(=O)[O][Al],,-36% [at 5.34 µM] (inactive)
CC/C=C\C/C=C\C/C=C\C/C=C\C/C=C\CCCC(=O)O,inactive,
O=S(=O)(O)Oc1ccc(C(c2ccc(OS(=O)(=O)O)cc2)c2ccccn2)cc1,inactive,
CO/N=C(\C(=O)N[C@@H]1C(=O)N2C(C(=O)O)=C(CSc3nnnn3C)CS[C@H]12)c1csc(N)n1,inactive,
CN1CCc2nc(C(=O)N[C@@H]3C[C@@H](C(=O)N(C)C)CC[C@@H]3NC(=O)C(=O)Nc3ccc(Cl)cn3)sc2C1,inactive,
NCCCC[C@H](NC(=O)[C@@H]1CCCN1C(=O)[C@@H]1CSSC[C@H](N)C(=O)N[C@@H](Cc2ccc(O)cc2)C(=O)N[C@@H](Cc2ccccc2)C(=O)N[C@@H](CCC(N)=O)C(=O)N[C@@H](CC(N)=O)C(=O)N1)C(=O)NCC(N)=O,inactive,
C[C@@H](O)[C@H]1C(=O)N2C(C(=O)O)=C(S[C@@H]3CN[C@H](C(=O)Nc4cccc(C(=O)O)c4)C3)[C@H](C)[C@H]12,inactive,
CO[C@H]1/C=C\O[C@@]2(C)Oc3c(C)c(O)c4c(O)c(c(/C=N/N5CCN(C6CCCC6)CC5)c(O)c4c3C2=O)NC(=O)/C(C)=C\C=C/[C@H](C)[C@H](O)[C@@H](C)[C@@H](O)[C@@H](C)[C@H](OC(C)=O)[C@@H]1C,inactive,
O=C(O)[C@@H]1CCCN1,inactive,
O[C@@H]1[C@@H](O)[C@@H](O)OC[C@@H]1O,inactive,
CCCCCCCCCCCCCC(=O)OCC(COP(=O)([O-])OCC[N+](C)(C)C)OC(=O)CCCCCCCCCCCCC (stereo unspecified),inactive,

# Assay: Primary qHTS for Huh7 cytotoxicity: counterscreen for inhibitors of MERS-S pseudotyped particle cell entry (AID 1479147)
# Settings: cell viability read-out; series mostly up to 57.1 µM
Structure (SMILES),Potency,outcome,"activity change, negative = cytotoxicity"
COc1ccc(C(=O)N2CCN(c3ccc4c(c3)CCC(=O)N4)CC2)cc1OC,inactive,,
OCC(O)COc1ccc(Cl)cc1 (stereo unspecified),inactive,,
CC(=O)OCC(=O)[C@@]12OC3(CCCC3)O[C@@H]1C[C@H]1[C@@H]3CCC4=CC(=O)C=C[C@]4(C)[C@@]3(F)[C@@H](O)C[C@@]12C,inactive,,
O=S(O)CNc1ccc(S(=O)(=O)c2ccc(NCS(=O)O)cc2)cc1,inactive,,
CN(C(=O)CO)c1c(I)c(C(=O)NCC(O)CO)c(I)c(C(=O)NCC(O)CO)c1I (stereo unspecified),inactive,,
CC(Oc1ccccc1)C(=O)N[C@@H]1C(=O)N2[C@@H]1SC(C)(C)[C@@H]2C(=O)O (stereo partly specified),inactive,,
CC(=O)NC(C=O)C(O)C(O)[C@H](O)CO (stereo partly specified),inactive,,
CNC(=O)C[C@@H](N)C(=O)N[C@@H](C(=O)N[C@@H]1C(=O)N2[C@@H]1SC(C)(C)[C@@H]2C(=O)O)c1ccc(O)cc1,inactive,,
C[C@@H]1C[C@H]2[C@@H]3C[C@H](F)C4=CC(=O)C=C[C@]4(C)[C@@]3(F)[C@@H](O)C[C@]2(C)[C@@]1(O)C(=O)COC(=O)C(C)(C)C,inactive,,
CN(C)C=Nc1c(I)cc(I)c(CCC(=O)O)c1I,inactive,,
Nc1nc(CC(=O)Nc2ccc(CCNC[C@H](O)c3ccccc3)cc2)cs1,inactive,,
CCCCC(CC)COC(=O)c1ccc(Nc2nc(Nc3ccc(C(=O)OCC(CC)CCCC)cc3)nc(Nc3ccc(C(=O)OCC(CC)CCCC)cc3)n2)cc1 (stereo unspecified),inactive,,
CCCCC[C@H](O)/C=C/[C@@H]1[C@@H](C/C=C/CCCC(=O)O)[C@@H](O)C[C@H]1O,inactive,,
CC1(C)C2CC[C@]3(C)C(C(=O)C=C4[C@@H]5C[C@@](C)(C(=O)O)CC[C@]5(C)CC[C@]43C)[C@@]2(C)CC[C@@H]1O (stereo partly specified),inactive,,
Cn1cc(OCC(O)CNC(C)(C)C)c2ccccc2c1=O (stereo unspecified),inactive,,
CCC(=C(CC)c1ccc(OP(=O)(O)O)cc1)c1ccc(OP(=O)(O)O)cc1,,inactive [at 0.573 µM],
CC1(C)S[C@H]2[C@H](NC(=O)[C@@H](N)c3ccc(O)cc3)C(=O)N2[C@H]1C(=O)O,inactive,,

Structure (SMILES),Potency,outcome,"activity change, negative = cytotoxicity"
CCN1CCN(C(=O)N[C@@H](C(=O)N[C@]2(OC)C(=O)N3C(C(=O)O)=C(CSc4nnnn4C)CS[C@@H]32)[C@H](C)O)C(=O)C1=O,inactive,,
Cc1onc(-c2c(F)cccc2Cl)c1C(=O)N[C@@H]1C(=O)N2[C@@H]1SC(C)(C)[C@H]2C(=O)O,inactive,,
OCC1OC(c2ccc(Cl)c(Cc3ccc(OC4CCOC4)cc3)c2)C(O)C(O)C1O (stereo unspecified),inactive,,
CC(=O)OCC1=C(C(=O)O)N2C(=O)[C@@H](NC(=O)CC#N)[C@H]2SC1,inactive,,
CC(OC(=O)OC1CCCCC1)OC(=O)C1=C(CSc2nnnn2CCN(C)C)CS[C@@H]2[C@H](NC(=O)Cc3csc(N)n3)C(=O)N12 (stereo partly specified),inactive,,
[2H]N[C@@H](Cc1ccccc1)C(=O)N1CCC[C@H]1C(=O)N[C@@H](CCCNC(=N)N)C(=O)N1CCC[C@H]1C(=O)NCC(=O)NCC(=O)NCC(=O)NCC(=O)N[C@@H](CC(N)=O)C(=O)NCC(=O)N[C@@H](CC(=O)O)C(=O)N[C@@H](Cc1ccccc1)C(=O)N[C@@H](CCC(=O)O)C(=O)N[C@@H](CCC(=O)O)C(=O)N[C@H](C(=O)N1CCC[C@H]1C(=O)N[C@@H](CCC(=O)O)C(=O)N[C@@H](CCC(=O)O)C(=O)N[C@@H](Cc1ccc(O)cc1)C(=O)N[C@@H](CC(C)C)C(=O)O)[C@@H](C)CC,,inactive [at 11.4 µM],
CN=C(NC)NCc1ccccc1,inactive,,
Cc1cc(Nc2ncc(Cl)c(Nc3ccccc3S(=O)(=O)C(C)C)n2)c(OC(C)C)cc1C1CCNCC1,inactive,,
CN(CCCCCCN(C)C(=O)Oc1ccc[n+](C)c1)C(=O)Oc1ccc[n+](C)c1,inactive,,
CO[C@@H]1[C@@H](O[C@@H]2O[C@H](C)[C@@H](O[C@H]3C[C@@](C)(O)[C@H](O)[C@H](C)O3)[C@H](N(C)C)[C@H]2O)[C@@H](CC=O)C[C@@H](C)[C@@H](O[C@H]2CC[C@H](N(C)C)[C@@H](C)O2)/C=C/C=C/C[C@H](C)OC(=O)C[C@H]1O,inactive,,
CO[C@H]1C[C@@H]2CC[C@@H](C)[C@@](O)(O2)C(=O)C(=O)N2CCCC[C@H]2C(=O)O[C@H]([C@H](C)C[C@@H]2CC[C@@H](OCCO)[C@H](OC)C2)CC(=O)[C@H](C)/C=C(/C)[C@@H](O)[C@@H](OC)C(=O)[C@H](C)C[C@H](C)\C=C/C=C\C=C/1C,inactive,,
C#C[C@]1(O)CCC2C3CCC4=C(CCC(=O)C4)C3CC[C@@]21C (stereo partly specified),inactive,,
CCCCCCCCCCCCCCCCCC(=O)[O][Al],,,-3.61% [at 5.34 µM] (inactive)
CC/C=C\C/C=C\C/C=C\C/C=C\C/C=C\CCCC(=O)O,inactive,,
O=S(=O)(O)Oc1ccc(C(c2ccc(OS(=O)(=O)O)cc2)c2ccccn2)cc1,inactive,,
CO/N=C(\C(=O)N[C@@H]1C(=O)N2C(C(=O)O)=C(CSc3nnnn3C)CS[C@H]12)c1csc(N)n1,inactive,,
CN1CCc2nc(C(=O)N[C@@H]3C[C@@H](C(=O)N(C)C)CC[C@@H]3NC(=O)C(=O)Nc3ccc(Cl)cn3)sc2C1,inactive,,
